# Screens deposited in PubChem by National Center for Advancing Translational Sciences (NCATS).
# This is a sample that favours compounds with a hit; in the whole collection about 0.62% have one here.
# IL2 activator: qHTS of IL-2 Activators. AID 652025, 2013. 360,000 compounds, 0.065% hits. activation, % (series mostly up to about 46 µM). IL-2 activation reporter assay, cell-based qHTS; stimulated with anti-CD3/CD4/CD28 beads; in transgenic mouse T cells; in the data active means activation above about 50%; inconclusive means mostly about 30% to 49%
#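 Readout is EGFP and DsRed signal by fluorescent plate cytometry after 18 h at 37 degrees C. Transgenic mouse T cells (750/well) received compound for 60 min before bead stimulation (anti-CD3, anti-CD4, anti-CD28); memory T cells served as non-tolerant control.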
# p53 reactivation: qHTS assay for re-activators of p53 using a Luc reporter; 320,000 compounds, 0.063% hits; H1299 p53-A138V BP100-luciferase reporter, luminescence, 24 h; Potency, µM (doses to about 92.2 µM), hits mostly activators; further: nearly all actives have a fitted effect of over 45% in size
#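 H1299 (p53-null), stable ts p53-A138V + BP100-Luc; 1000 cells/well, Opti-MEM/10% FBS; cpd 4 pt, 1:5; 24 h, 37 deg C, 5% CO2; detection reagent 10 min RT; luminescence.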
# PINK1 modulator: A Quantitative High throughput Screen to Identify Chemical Modulators of PINK1 Expression; PINK1 immunofluorescence, high-content cytometry, 24 h; 410,000 compounds, 0.2% hits; Potency, µM (series often up to 76.6 µM), actives largely listed as activators; AID 624263, 2012; active means well fitted activation curve with a large enough effect; inconclusive means small, poorly fitted or top-dose-only effect; cell line not stated here; further: nearly all actives have a fitted effect of over 65% in size
#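 Compound titrations (5 concentrations, 24 h) on a stable cell line; DMSO and CCCP controls. Endpoint: fixed-cell PINK1 immunofluorescence with mitochondrial, cell and nuclear markers, scanned by microplate cytometer.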
# Epigenetic reg: Quantitative High-Throughput Screen for Regulators of Epigenetic Control. murine LDR cells, GFP reporter derepression, 30 h. Potency, µM (series often up to 53.9 µM), usual class: activators. 280,000 compounds, 0.2% hits. AID 1865, 2009; further: nearly all actives have a fitted effect of over 60% in size
#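 Murine LDR cells carrying a silenced, genomically integrated CMV-driven GFP reporter were exposed to compound for 30 hours at 37 C. After PBS washes, GFP-positive cells (20–120 um objects) were counted by laser-scanning microplate cytometry.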
# miR-21 reporter: qHTS Assay for Modulators of miRNAs and/orActivators of miR-21. HeLa miR-21 FLuc reporter, luciferase, 48 h. Potency, µM (highest dose often 38.3 µM), most hits filed as activators. 340,000 tested, under 10 active. AID 2288, 2010;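 further: miR-21 action dims this reporter so a rising signal means less miR-21 action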
#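 HeLa miR-21-FLuc reporter line, endogenous miR-21; 2000 cells/well in DMEM/10% FBS; compound titration up to ~40uM final, 48 h, 37 degree Celsius; luciferase detection reagent, 15 min lysis, CCD luminescence.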
# uPA surface inh: qHTS for Inhibitors of Cell Surface uPA Generation | Potency, µM (top dose mostly 38.3 µM), most hits filed as inhibitors | 330,000 compounds, 0.31% hits | cell surface uPA generation assay, qHTS; active means well fitted inhibition curve with a large enough effect; inconclusive means small, poorly fitted or top-dose-only effect; inactive means no such curve, though single readings can be large or run the other way; tested in mouse RAW 264.7 cells; further: nearly all actives have a fitted effect of over 55% in size
# A number is an active result; - = inactive; ? = inconclusive; . = no result given. Unless noted, the call rests on the fitted dose curve; in most records, active means well fitted curve in the direction sought with a large enough effect; inconclusive means small, poorly fitted or top-dose-only effect, or another doubt; inactive means no such curve, though single readings can be large; an effect the other way counts as inactive or inconclusive.
SMILES,IL2 activator,p53 reactivation,PINK1 modulator,Epigenetic reg,miR-21 reporter,uPA surface inh
COC(=O)[C@@H]1CCCN1C(=O)c1cc(NC(=O)C2CCC2)c2c(c1)nc(-c1ccncc1)n2C,.,.,-,.,.,.
CCCCn1c(NC(=O)c2ccccc2Cl)c(C#N)c2nc3ccccc3nc21,-,-,40µM,-,?,-
COc1ccc(-c2cc(C(F)(F)F)c(C#N)c(SCC(=O)Nc3ccccc3F)n2)cc1,.,.,-,-,-,.
CN(c1ccccc1)S(=O)(=O)c1ccc(Cl)c(C(=O)Nc2ccc(-c3nc4ccccc4[nH]3)cc2)c1,-,-,11µM,-,-,-
N#C/C(=N\Nc1cccc(C(F)(F)F)c1)C(=O)c1ccsc1,-,?,11µM,-,-,?
CCN(CC)c1ccc2cc(-c3nc(-c4cc5ccccc5oc4=O)cs3)c(=O)oc2c1,?,.,32µM,.,.,-
Cc1ccc(C)c(NC(=O)c2ccccc2O)c1,-,?,16µM,-,-,-
Cc1ccc(CNc2ncnc3sc(C(=O)N4CCCC(C(N)=O)C4)c(C)c23)o1 (stereo not drawn),.,.,-,.,.,.
Oc1ccc2ccccc2c1/C=N/Nc1nnc(-c2ncc[nH]2)c2ccccc12,56,?,-,?,-,-
O=[N+]([O-])c1ccc(/C=C2\C=C(C(O)c3ccc([N+](=O)[O-])cc3)c3ccccc32)cc1 (stereo not drawn),.,.,-,.,.,.
Cc1ccccc1OCC(=O)N/N=C/c1cccc(Oc2ccc([N+](=O)[O-])cc2[N+](=O)[O-])c1,-,-,-,-,-,11µM
Cc1coc(NC(=O)CSc2nc(-c3ccc(Cl)cc3)cc(C(F)(F)F)c2C#N)n1,-,-,-,?,-,-
CCOC(=O)N1CCN(Cc2ccc3c(c2)CN(C(=O)c2cc(-c4ccccc4)on2)CCO3)CC1,.,.,-,.,.,.
COc1ccc(C(=O)NCc2cc(C)nc3ccccc23)cc1,-,-,-,-,-,7.1µM
CCN1C(=O)C(=O)c2cc(C)ccc21,-,-,-,.,.,?
N=c1oc2c3c4c(cc2cc1C(=O)Nc1ccccc1)CCCN4CCC3,-,?,11µM,0.28µM,-,-
CN1CCN(Cc2cc(Cl)c3cccnc3c2OC(=O)c2cccs2)CC1,-,-,-,3.5µM,-,-
c1ccc2c(c1)ncc1cccn12,-,-,-,-,-,-
CC(C)(C)c1ccc(N/N=C(\C#N)S(=O)(=O)C(C)(C)C)cc1,-,-,40µM,-,-,-
Cc1nc2cc(NC(=O)[C@@H]3C[C@@H](Sc4ccccn4)CN3Cc3cccc(Cl)c3)ccc2s1,.,.,-,.,.,.
COc1cc2oc(=O)ccc2cc1-c1c(OC)ccc2ccc(=O)oc12,-,-,-,.,.,8.9µM
Cc1noc(C)c1C(=O)Nc1sc(C)c(-c2ccccc2)c1C#N,-,-,28µM,-,-,-
CCCCOC(=O)c1ccc(NC(=S)N2CCN(c3ncc4c(=O)c(C(=O)O)cn(CC)c4n3)CC2)cc1,-,-,28µM,-,-,-
Cc1cccc2nc(CNC(=O)CN3Cc4cc(Cl)ccc4OC(C)C3)cn12 (stereo not drawn),.,.,-,.,.,.
Cc1ccc(/C=C2\CCC3=C2OC(N)=C(C#N)C3c2ccc(C)cc2)cc1 (stereo not drawn),-,-,?,11µM,-,-
SMILES,IL2 activator,p53 reactivation,PINK1 modulator,Epigenetic reg,miR-21 reporter,uPA surface inh
CC(=O)Oc1ccc2c(=O)c(-c3ccccc3)coc2c1,-,?,-,-,-,-
O=C(Oc1c(CN2CCOCC2)cc(Cl)c2cccnc12)c1ccccc1Br,-,?,-,?,?,?
O=C(c1ccc2c(c1)C(=O)N(CCCO)C2=O)c1ccc2c(c1)C(=O)N(CCCO)C2=O,-,-,-,-,-,-
c1coc(C2Nc3ccccc3C3OCCC23)c1 (stereo not drawn),-,-,-,-,-,-
N#C/C(=C/c1ccc(N2CCCCC2)o1)c1cccc(F)c1,-,?,7.1µM,6.3µM,-,.
O=c1oc2ccccc2cc1-c1nnc(Nc2ccc(Cl)cc2Cl)s1,.,.,-,-,-,.
O=S(=O)(Nc1cccc(-c2ccc3nncn3n2)c1)c1cccc(F)c1,-,-,-,.,.,-
CC(C)Oc1ccc(F)cc1-c1cc(C(=O)NCc2ccc(C(F)(F)F)cc2)[nH]n1,-,.,-,.,.,.
COc1ccc2c(c1)OC(C)CN(CCNC(=O)c1csc(-c3cccs3)n1)C2 (stereo not drawn),.,.,-,.,.,.
Cc1oc(-c2ccccc2NC(=O)C2CCC2)nc1CNC(=O)c1ccccn1,.,.,-,.,.,.
CCOc1ccc(C(=O)C(CCC(CN(C)C)C(=O)c2ccc(OCC)cc2)CN(C)C)cc1 (stereo not drawn),-,-,-,-,?,1.1µM
CO[C@H]1[C@H](NC(=O)c2ccsc2)c2ccccc2C12CCN(Cc1cc(Cl)ccc1O)CC2,.,.,-,.,.,.
CCOC(=O)C(C(=O)OCC)c1cc(Br)c2noc3c2c1C(=O)c1ccccc1-3,-,-,-,3.5µM,-,-
COc1ccc(-c2cc(C(F)(F)F)c(C#N)c(SCC(=O)Nc3nc(C)co3)n2)cc1,-,-,8.9µM,-,-,-
CCNc1ncc2nc(CCc3ccccc3)c(=O)n(Cc3ccc(F)cc3)c2n1,.,.,45µM,.,.,.
CCN(CC)c1ccc2cc(-c3nc(-c4ccccc4)no3)c(=O)oc2c1,.,.,-,14µM,-,.
Nc1ccc(N2CCCCC2)cc1N1CCCCC1,-,?,16µM,-,-,-
Cc1ccc(C)c(S(=O)(=O)N2CCN(C(=O)CCNC(=O)c3ccc(Br)cc3)CC2)c1,-,-,-,.,.,-
CCn1c2ccccc2c2c3ncc4cccn4c3ccc21,-,28µM,-,-,?,-
Cc1ccc(Nc2nnc(-c3cc4c(ccc5ccccc54)oc3=O)s2)cc1,.,.,-,-,-,.
COc1cc(C(=O)NCC(=O)N2CCN(S(=O)(=O)c3cc(C)ccc3C)CC2)cc(OC)c1OC,-,-,-,.,-,2.2µM
Cc1ccccc1NC(=S)NNc1ncc(C(F)(F)F)cc1Cl,-,-,-,-,-,-
COc1cc2nc(NC3CCN(C)CC3)nc(NC3CCN(C)CC3)c2cc1OC,.,.,-,.,.,.
